# Assays:
# Assay type in all cases: functional
# [1] = molecular target: Solute carrier family 2, facilitated glucose transporter member 1 (Homo sapiens) (UniProt P11166); assay: ST_JUDE_LEISH: Cytotoxicity at 2uM final concentration against transgenic Leishmania Mexicana promastigotes LmGLUT1 that are glucose transport deficient and complemented with the human glucose transporter GLUT1. Activity is measured by DNA content using SYBR green in vitro
# [2] = molecular target: Hexose transporter 1 (Plasmodium falciparum) (UniProt O97467); assay: ST_JUDE_LEISH: Cytotoxicity at 2uM final concentration against transgenic Leishmania Mexicana promastigotes LmPfHT that are glucose transport deficient and complemented with the Plasmodium falciparum hexose transporter. Activity is measured by DNA content using SYBR green in vitro
# [3] = molecular target: Glucose transporter (Leishmania mexicana) (UniProt O61059); assay: ST_JUDE_LEISH: Cytotoxicity at 2uM final concentration against transgenic Leishmania Mexicana promastigotes LmGT2 that are glucose transport deficient and complemented with the L. Mexicana glucose transporter 2. Activity is measured by DNA content using SYBR green in vitro
# Chain of Solute carrier family 2, facilitated glucose transporter member 1 (Homo sapiens) (P11166 whole entry): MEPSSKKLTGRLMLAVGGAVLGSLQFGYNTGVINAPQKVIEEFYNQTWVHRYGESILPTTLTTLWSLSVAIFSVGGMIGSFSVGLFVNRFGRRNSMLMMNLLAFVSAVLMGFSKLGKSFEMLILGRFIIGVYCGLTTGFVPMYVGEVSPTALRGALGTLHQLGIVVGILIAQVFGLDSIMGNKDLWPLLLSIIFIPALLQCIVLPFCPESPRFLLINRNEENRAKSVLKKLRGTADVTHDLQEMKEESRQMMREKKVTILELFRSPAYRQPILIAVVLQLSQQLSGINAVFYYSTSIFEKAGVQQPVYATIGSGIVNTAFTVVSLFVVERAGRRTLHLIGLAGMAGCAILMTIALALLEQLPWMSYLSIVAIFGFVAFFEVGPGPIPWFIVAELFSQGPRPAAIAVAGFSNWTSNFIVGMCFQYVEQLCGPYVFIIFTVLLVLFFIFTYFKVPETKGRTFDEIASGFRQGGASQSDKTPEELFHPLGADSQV
Structure (SMILES),inhibition [1],inhibition [2],inhibition [3]
O=C1NC(C(=O)Nc2ccccc2)C(c2ccccc2)S1 (stereo not given),-0.88%,-1.96%,-0.52%
CN(C(=O)Nc1ccc(F)cc1)C1CCN(CCCCCNC(=O)/C=C/c2ccc(Cl)c(Cl)c2)CC1,1%,1.65%,2.01%
c1ccc(CNCc2cccc(-c3ccc(-c4nc5ccccc5[nH]4)s3)c2)cc1,4.03%,3.45%,3.41%
NCCNc1ccnc2cc(Cl)ccc12,0.54%,1.61%,1.05%
CC(C)(C)CNc1noc(-c2sccc2Br)n1,-0.27%,-0.43%,-0.7%
Nc1nc(O)c2c(n1)CCc1c(Br)cccc1-2,-1.17%,-0.59%,-1.14%
CC(C)(C)c1ccc(OC(=O)c2ccc(NC(=O)N[C@@H](Cc3ccc(O)cc3)C(=O)NC3CCN(Cc4ccc(O)cc4)C3)cc2)cc1 (stereo not given in full),9.86%,4%,9.56%
COc1ccc(CN(C)CCCOc2ccc(NC(=O)c3cccc4c(=O)c5cccc(C)c5[nH]c34)cc2)cc1OC,4.56%,4.25%,3.39%
CCNC(=O)c1cc(S(=O)(=O)N2CCN(c3ccccn3)CC2)cs1,0.14%,-0.21%,2.62%
CC(Cc1ccc(NC(=O)c2ccc(CNCCCCc3ccccc3)cc2)cc1)NCCc1cccc(Cl)c1 (stereo not given),106%,102%,105%
COC(=O)c1ccc(CCC(C)NCC(O)c2cccc(C(F)(F)F)c2)cc1 (stereo not given),0.8%,0.12%,3.23%
Nc1c2c(nc3ccc(C(=O)Nc4ccccc4)cc13)CCCC2,4.09%,3.96%,3.87%
O=C(NCCNc1noc(-c2sccc2Br)n1)c1ccc(Cl)cc1,-1.4%,3.34%,-0.91%
Cc1nn(-c2ccccc2)nc1C(=O)N(Cc1ccc(-c2ccc(CNCCc3ccc(S(C)(=O)=O)cc3)cn2)cc1)C1CC1,3.23%,3.85%,2.91%
Cc1cc(=O)c(-c2ccc(Oc3cccc(OC(F)(F)F)c3)cc2)c(C)[nH]1,1.89%,1.17%,-1.14%

# From ChEMBL document CHEMBL3433997, “St. Jude Leishmania screening dataset” (2016)
